# Measurements reported in ChEMBL document CHEMBL3988442, “University of Dundee, Small-Polar-MMV Screening Library” (2021).
# In all, about 48,000 compounds went through this assay and about 13,000 (27%) showed an effect of 50% or more. This is one part of the list.
# Tested on: Wolbachia pipientis
# Test: Anti-Wolbachia Cell-Based Screen
# Type: functional
# Parameters: scale not given: in the data most compounds retested in dose-response had high values
# Details: 5 µM
row,Compound,Percent Effect
1,COc1cccc2c1OCC(C(=O)N1CCN(C3CCSCC3)CC1)C2 (stereo not drawn),-19.41%
2,CCOCCCNC(=O)C1(C)CCC(=O)N1c1cc(OC)ccc1OC (stereo not drawn),128.4%
3,COc1cccc2c1N(Cc1nc(C3CC3)no1)CCC2,-12.66%
4,CN(C)C(=O)NCC1CC2(CO1)CN(c1nncs1)C2 (stereo not drawn),109.2%
5,COCC(=O)NCc1cc(=O)n2c(n1)CN(Cc1ccco1)CCC2,106.6%
6,O=C(NCCN1CCOCC1)N(Cc1ccoc1)C1CCCCC1,0.09271%
7,Cc1ccccc1CN1C[C@@H]2OCC(=O)N(CC(N)=O)[C@@H]2C1,-9.838%
8,COc1ccc(OC)c(-n2c(COC(C)C)n[nH]c2=O)c1,-3.997%
9,Cn1c(=O)oc2cc(Nc3nccnc3C#N)ccc21,-0.7115%
10,Cc1ccccc1C(=O)NC1CCN(Cc2ncc(C(C)(C)C)o2)CC1,19.24%
11,OC(COc1ccc2c(c1)OCO2)CN1CC(n2cccn2)C1 (stereo not drawn),-5.514%
12,CCN(Cc1ccoc1)C(C(N)=O)c1cccc(Br)c1 (stereo not drawn),12.55%
13,CNS(=O)(=O)c1csc(C(=O)NCc2sccc2C)c1,-10.67%
14,CC(C)N(C)Cc1cnc2n1CCN(CCc1ccccc1)C2.O=C(O)C(F)(F)F.O=C(O)C(F)(F)F,1.323%
15,Cc1ccc(CNC2(Cc3cc(-c4ccc(F)cc4)on3)COC2)o1,-24.42%
16,O=S(=O)(C1CC1)N1CC[C@]2(C[C@H](OCC3CCOCC3)CO2)C1,2.042%
17,CCc1ncc2c(n1)CN(CC(=O)Nc1ccncc1)CC2,110.2%
18,CC(=O)N1CCCC(C(=O)NCCOc2cc(C)cc(C)c2)C1 (stereo not drawn),99.72%
19,N#Cc1nccnc1N1CCC(COCc2ccccc2)C1 (stereo not drawn),-0.4127%
20,CCN(Cc1cccc2c1OCCO2)C(=O)NC(C)(C)C,-7.864%
21,O=C(NCCC1Cc2ccccc2C1)N1CCCC(O)C1 (stereo not drawn),-12.54%

row,Compound,Percent Effect
1,CC(=O)N1CC(=O)N(c2cnn(C)c2)CC12CCN(CC1CC1)C2.O=C(O)C(F)(F)F (stereo not drawn),-1.209%
2,COc1c(C2CCCN2C(=O)c2ccc(O)nc2)c(C)nn1C (stereo not drawn),97.38%
3,COc1c(CNCc2cccc(Cn3cccn3)c2)c(C)nn1C,134.9%
4,C1CCCN(c2nc(C3CC3)no2)CC1,3.376%
5,O=C(C1CCOCC1)N1CCOCC(Cc2ncccn2)C1 (stereo not drawn),97.13%
6,CN(C)S(=O)(=O)NCc1cccnc1Oc1ccccc1,-16.22%
7,CC(C)C(=O)N1CCCN(C(=O)NC2CCc3ccccc3C2)CC1 (stereo not drawn),16.47%
8,CC(C)N1CCC2(C=C(C(=O)N(C)C)c3ccccc32)CC1.O=C(O)C(F)(F)F,-1.303%
9,CC(SCC(=O)NCCC#N)c1ccc(Cl)cc1 (stereo not drawn),5.18%
10,Cc1ocnc1C(=O)N(C)[C@@H]1CC[C@@H](Oc2ccccc2)[C@@H]1O,100.2%
11,CS(=O)(=O)CC1CCCN(c2ncnc3c2Cc2ccccc2OC3)C1 (stereo not drawn),8.787%
12,Cl.O=C(Nc1ccccc1F)C1=NOC2(CCNCC2)C1,2.616%
13,Cc1c(C(=O)N2CC(C)(C)C2(C)C)nnn1-c1cccc2cnccc12,-4.075%
14,O=C(c1ccc(-n2ccnc2)nc1)N1CCCC(n2cccn2)C1 (stereo not drawn),-14.33%
15,Cn1c(CO)cnc1SC(C(=O)NC1CC1)c1ccccc1 (stereo not drawn),-13.82%
16,O=C(Nc1cnccn1)[C@H]1COC[C@H]2CN(C3CCCC3)C[C@H]21.O=C(O)C(F)(F)F,12.06%
17,Cc1ccc(NC(=O)N(C)C)c(C(=O)OCC(=O)NC2CCCC2)c1,-9.857%
18,CCC(CC)NC(=O)CN1CCSCC1,2.417%
19,Cc1ccc(-c2nnc(C(C)N3CCn4c(C)nnc4C3)o2)cc1 (stereo not drawn),7.305%
20,CCn1c(C2CCCN(Cc3ccc(F)cc3Cl)C2)nn(C)c1=O (stereo not drawn),-0.1084%
21,CCN1CCCC1CN(CCN(C)C)S(=O)(=O)c1ccc(C#N)cc1 (stereo not drawn),2.143%

row,Compound,Percent Effect
1,O=C(NCc1ccoc1)NC1CCN(c2ncccn2)CC1,15.54%
2,CNC(=O)C1(c2cnccn2)CCCN1C(=O)c1ccccc1F (stereo not drawn),99.27%
3,Cc1nc(CN2CCCC(N(C)CC(=O)Nc3cccnc3)C2)no1 (stereo not drawn),13.61%
4,CCc1nc(CNC(=O)C2CCC(=O)N(Cc3ccccc3F)C2)no1 (stereo not drawn),-29.1%
5,Cc1ccc(NC(=O)NC(C)c2nc[nH]n2)cc1 (stereo not drawn),-1.45%
6,CC(C)N(C)Cc1cc(=O)n2c(n1)CN(C(=O)c1ccc[nH]1)CCC2,99.67%
7,Cc1ccc(F)cc1-n1c(CN(C)S(C)(=O)=O)n[nH]c1=O,117.3%
8,CN1CCN(Cc2ccccc2Oc2cncc(C(N)=O)n2)CC1,7.262%
9,CC(C)C(O)C1CCN(c2ccnc(C(=O)NCc3ccco3)c2)CC1 (stereo not drawn),-3%
10,CN(C)C(=O)CN1CCC2(CC1)CC(=O)c1c(ccc3ccccc13)O2,104.8%
11,Cc1nc(C)c(C(=O)N2CCc3cc(F)ccc3C2C)o1 (stereo not drawn),-9.87%
12,CC(=O)N1CCCC1c1nnn2cc(Nc3ccccc3)ccc12.O=C(O)C(F)(F)F (stereo not drawn),-10.64%
13,CCOCCN1CCN(CCc2nc3ccccc3c(=O)[nH]2)CC1,-16.1%
14,O=C(Nc1cc(-c2ccccc2)on1)N1CCN(CCO)CC1,-8.087%
15,CNC(=O)N1Cc2cc(F)ccc2C2(CCN(C)CC2)C1.Cl,3.324%
16,O=C(Nc1cnccn1)[C@H]1CC[C@@H]2[C@@H](CCN2Cc2ccccn2)O1.O=C(O)C(F)(F)F,79.42%
17,Cc1nc(CN2CCCC(N(C)c3ccc(C#N)cn3)C2)no1 (stereo not drawn),1.567%
18,COc1ccnc(NC(=O)c2cnccn2)c1,0.1681%
19,O=C(NCC1(CO)CC1)c1ccccc1C(F)(F)F,10.7%
20,CCc1nnc2n1CCN(c1nc(C)cc(N(C)C)n1)C2,1.842%
21,O=S(=O)(NC1=NCN(CCc2cccs2)CN1)c1ccccc1,2.891%
